Out of some 39,000 compounds screened, about 3,300 (8.5%) were called active. Shown is part of a subset that was picked to be rich in actives.

This is an account of results in the antibiotic and cytotoxicity screens of Wong et al. (2023).

The assay relates to HepG2. Put plainly: cytotoxicity call (relative viability < 0.9). As to conditions: 10 µM.
As for `COc1ccc([C@@H](N)c2ccccc2)cc1`, the cytotoxicity call is “inactive”.

On to `COc1cccc(NC(=O)N(C)C[C@H]2Oc3cc(C#CC4(O)CCCC4)ccc3S(=O)(=O)N([C@H](C)CO)C[C@H]2C)c1`, for which the cytotoxicity call is “active”.

Take `CNC(=O)Cn1c(=O)c2c(OC)ccnc2n(C)c1=O`: the cytotoxicity call was “inactive”.

On to `C[C@@H]1CN([C@H](C)CO)S(=O)(=O)c2ccc(C#CC3CC3)cc2O[C@H]1CN(C)C(=O)C1CCCCC1`, for which the cytotoxicity call is “inactive”.

Consider `Cc1ccc(-c2ccc(OC(=O)c3ccccc3F)cc2)cc1`, for which the cytotoxicity call was “inactive”.

With `C[C@H]1CN([C@@H](C)CO)C(=O)c2c(c3ccccc3n2C)-c2ccccc2CO[C@@H]1CN(C)Cc1ccc(Cl)c(Cl)c1`, the cytotoxicity call was “inactive”.

`C[C@H](NC(=O)[C@@H](Cc1ccc2ccccc2c1)NC(=O)[C@@H](C)N)C(=O)N[C@@H](Cc1c[nH]c2ccccc12)C(=O)N[C@H](Cc1ccccc1)C(=O)N[C@@H](CCCCN)C(N)=O`: the cytotoxicity call was “inactive”.

For the molecule `Cc1ccc(S(=O)(=O)Nc2cccc3c2O[C@@H](CN(C)C(=O)Nc2cccc4ccccc24)[C@H](C)CN([C@@H](C)CO)C3=O)cc1`, the cytotoxicity call was “inactive”.

Consider `CCc1nc2ccc(C(=O)NCc3ccccc3OC)cn2c1N(CC)Cc1cccc(Br)c1`, for which the cytotoxicity call is “inactive”.

`C[C@@H]1CN([C@@H](C)CO)C(=O)c2cc(NC(=O)Nc3cccc4ccccc34)ccc2O[C@@H]1CN(C)Cc1ccncc1`: the cytotoxicity call is “inactive”.

For the molecule `C[C@@H]1CCCCO[C@@H](CN(C)Cc2ccccc2)[C@H](C)CN([C@@H](C)CO)C(=O)c2cc(NC(=O)Nc3ccccc3)ccc2O1`, the cytotoxicity call is “active”.

`C[C@@H]1CN([C@H](C)CO)C(=O)Cc2cc(NC(=O)Cc3ccccc3)ccc2O[C@H]1CN(C)S(=O)(=O)c1ccc(F)cc1`: the cytotoxicity call was “inactive”.

Take `COc1ccc(C(=O)Nc2ccc3c(c2)C(=O)N(C)[C@@H]2CC[C@H](CC(=O)NCC4CC4)O[C@H]2CO3)cc1`: the cytotoxicity call was “active”.

Consider `C[C@@H]1CCCCO[C@H](CN(C)C(=O)CCCN(C)C)[C@@H](C)CN([C@@H](C)CO)C(=O)c2cc(NC(=O)Nc3ccc(F)cc3)ccc2O1`, for which the cytotoxicity call was “inactive”.

As to `O=C(C=Cc1ccccc1)c1ccc(O)cc1O`, the cytotoxicity call is “inactive”.

Regarding `CO[C@H](CN(C)S(=O)(=O)c1ccc(Cl)cc1)[C@@H](C)CN([C@@H](C)CO)S(=O)(=O)c1cccc(Cl)c1`, the cytotoxicity call was “inactive”.

Turning to `C[C@@H]1CN([C@H](C)CO)C(=O)CCCn2cc(nn2)CO[C@@H]1CN(C)C(=O)Nc1ccc(N2CCCCC2)cc1`, the cytotoxicity call was “inactive”.

On to `CO[C@H](C(=O)N(C)C[C@H]1OCc2ccccc2-c2c(n(C)c3ccccc23)C(=O)N([C@@H](C)CO)C[C@@H]1C)c1ccccc1`, for which the cytotoxicity call is “inactive”.

`COc1ccc2c3c([nH]c2c1)[C@H](CO)N(C[C@]13CCN(CC1)C(=O)c1cccnc1)C(=O)c1cccnc1`: the cytotoxicity call was “inactive”.

As for `C[C@@H]1CCCCO[C@@H](CN(C)Cc2ccc(Cl)c(Cl)c2)[C@@H](C)CN([C@@H](C)CO)C(=O)c2cc(NS(=O)(=O)c3cccs3)ccc2O1`, the cytotoxicity call was “active”.

On to `C=CCCCCCCCCC(=O)Nc1ccccc1C`, for which the cytotoxicity call is “inactive”.

With `CC(C)[Si]1(C(C)C)O[C@@H](c2ccccc2)c2cc(C3CC3)nc(-c3ccc(Oc4ccccc4)cc3)c21`, the cytotoxicity call is “inactive”.

As to `Cc1ccc(S[C@]2(C(=O)NCC(C)C)CC(=O)N(Cc3cc(C(F)(F)F)cc(C(F)(F)F)c3)[C@@H]2c2ccc(CO)cc2I)cc1`, the cytotoxicity call is “inactive”.

On to `C[C@@H]1CCCCO[C@@H](CN(C)C(=O)NC2CCCCC2)[C@H](C)CN([C@H](C)CO)C(=O)c2cc(NC(=O)NC3CCCCC3)ccc2O1`, for which the cytotoxicity call was “inactive”.

`CS(=O)(=O)CCNCc1ccc(-c2ccc3ncnc(Nc4ccc(OCc5cccc(F)c5)c(Cl)c4)c3c2)o1` [listing 1 of 2 here]: the cytotoxicity call was “active”.

On to `Nc1ncnc(NC[C@H]2CCCO2)c1[N+](=O)[O-]`, for which the cytotoxicity call was “inactive”.

Regarding `C[C@H]1CN([C@@H](C)CO)C(=O)Cc2cc(NC(=O)Cc3cn(C)c4ccccc34)ccc2O[C@@H]1CN(C)Cc1ccc(C(F)(F)F)cc1`, the cytotoxicity call is “active”.

On to `CC(C)C(=O)Nc1cccc(Cl)c1`, for which the cytotoxicity call is “inactive”.

For `C[C@@H]1CN([C@@H](C)CO)C(=O)Cc2cc(NC(=O)Cn3cnnn3)ccc2O[C@@H]1CN(C)S(=O)(=O)c1cn(C)cn1`, the cytotoxicity call is “inactive”.

Take `C[C@@H]1CN([C@H](C)CO)C(=O)Cc2cc(NS(=O)(=O)c3cccs3)ccc2O[C@H]1CN(C)Cc1ccc(Cl)c(Cl)c1`: the cytotoxicity call was “inactive”.

With `Cc1noc(C)c1S(=O)(=O)Nc1ccc2c(c1)C(=O)N([C@H](C)CO)C[C@H](C)[C@@H](CN(C)Cc1ccccc1)OCCCC[C@@H](C)O2`, the cytotoxicity call was “inactive”.

For `C[C@H]1CN([C@@H](C)CO)C(=O)c2cc(NS(=O)(=O)c3ccccc3)ccc2O[C@@H]1CN(C)CC1CC1`, the cytotoxicity call is “inactive”.

For the molecule `O=C(Nc1ccc(C(F)(F)F)cc1)Nc1ccc2c(c1)[C@@H]1C[C@@H](CC(=O)N3CCc4ccccc4C3)O[C@H](CO)[C@@H]1O2`, the cytotoxicity call is “active”.

As to `C[C@@H]1CN([C@@H](C)CO)C(=O)c2cc(NC(=O)Cc3ccccc3)ccc2O[C@@H](C)CCCCO[C@@H]1CN(C)CC1CCCCC1`, the cytotoxicity call was “inactive”.

Consider `CN(C)CCCNC(=O)C[C@@H]1CC[C@H]2[C@@H](COC[C@@H](O)CN2S(=O)(=O)c2ccc(F)cc2)O1`, for which the cytotoxicity call was “inactive”.

Regarding `C[C@H]1CN([C@@H](C)CO)C(=O)Cc2cc(NC(=O)Cc3ccccc3)ccc2O[C@@H]1CN(C)Cc1ccc(Cl)c(Cl)c1`, the cytotoxicity call was “inactive”.

`C[C@@H]1CN([C@H](C)CO)C(=O)c2cccc(NS(=O)(=O)c3ccc(Cl)cc3)c2O[C@@H]1CN(C)C(=O)Nc1ccc(C(F)(F)F)cc1`: the cytotoxicity call was “active”.

As for `COc1cccc(S(=O)(=O)N2C[C@H](O)COC[C@H]3O[C@H](CC(=O)NCCCN4CCOCC4)CC[C@@H]32)c1`, the cytotoxicity call is “inactive”.

Turning to `C[C@H]1CN([C@@H](C)CO)C(=O)c2cccc(NC(=O)Nc3ccccc3)c2O[C@@H]1CN(C)Cc1ccc(C(F)(F)F)cc1`, the cytotoxicity call is “inactive”.

For `Cc1ccc(S(=O)(=O)Nc2ccc3c(c2)C(=O)N([C@H](C)CO)C[C@H](C)[C@H](CN(C)S(=O)(=O)c2ccc(Cl)cc2)OCCCC[C@@H](C)O3)cc1`, the cytotoxicity call was “inactive”.

As for `CC(C)=CCC/C(C)=C/CC1=C(C)C(=O)c2ccccc2C1=O`, the cytotoxicity call was “inactive”.

On to `C[C@H](CO)N1C[C@H](C)[C@H](CN(C)C(=O)Nc2ccc3c(c2)OCO3)Oc2cc(C#Cc3ccncc3)ccc2S1(=O)=O`, for which the cytotoxicity call is “inactive”.

For the molecule `C[C@@H]1CN([C@@H](C)CO)C(=O)c2c(c3ccccc3n2C)-c2ccccc2CO[C@H]1CN(C)C(=O)c1cc(Cl)cc(Cl)c1`, the cytotoxicity call was “inactive”.

For the molecule `C[C@@H]1CN([C@@H](C)CO)C(=O)c2cc(NS(=O)(=O)c3cn(C)cn3)ccc2O[C@@H]1CN(C)CC1CC1`, the cytotoxicity call was “inactive”.

Regarding `C[C@@H]1CN([C@H](C)CO)C(=O)c2cc(NS(=O)(=O)c3ccccc3)ccc2O[C@@H](C)CCCCO[C@H]1CN(C)C(=O)Nc1ccccc1`, the cytotoxicity call is “inactive”.

Turning to `C[C@H]1CN([C@@H](C)CO)C(=O)c2cccc(NC(=O)Nc3ccc(F)cc3)c2O[C@H]1CN(C)Cc1ccc(C(F)(F)F)cc1`, the cytotoxicity call is “inactive”.

With `CC(C)NC(=O)N(C)C[C@H]1OCc2cn(nn2)CCCC(=O)N([C@@H](C)CO)C[C@H]1C`, the cytotoxicity call was “inactive”.

On to `COc1ccccc1N1CCN(c2ncc(C(=O)N3CCN(c4cccc(Cl)c4)CC3)c3ccccc23)CC1`, for which the cytotoxicity call is “inactive”.

For `C[C@H](CO)N1C[C@H](C)[C@@H](CN(C)S(=O)(=O)c2cccs2)Oc2ccc(NC(=O)Cn3cnnn3)cc2C1=O`, the cytotoxicity call was “inactive”.

For the molecule `C[C@@H]1CCCCO[C@@H](CN(C)S(=O)(=O)c2ccc(Cl)cc2)[C@H](C)CN([C@@H](C)CO)C(=O)c2cc(NS(=O)(=O)c3cccs3)ccc2O1`, the cytotoxicity call is “active”.

With `O=C1CCOCCN1`, the cytotoxicity call is “inactive”.

For the molecule `C[C@H](CO)N1C[C@H](C)[C@H](CN(C)C(=O)Nc2ccc(F)cc2)OCCCC[C@H](C)Oc2ccc(NC(=O)C3CCCC3)cc2C1=O`, the cytotoxicity call is “inactive”.

In the case of `O=C(C[C@@H]1CC[C@@H]2[C@H](COC[C@@H](O)CN2S(=O)(=O)c2ccc(Cl)cc2)O1)NCc1ccncn1`, the cytotoxicity call is “inactive”.

Turning to `COc1ccc(NC(=O)Nc2ccc3c(c2)C(=O)N([C@H](C)CO)C[C@H](C)[C@H](CN(C)C(=O)Nc2ccc4c(c2)OCO4)OCCCC[C@@H](C)O3)cc1`, the cytotoxicity call is “inactive”.

Regarding `CC(C)C(=O)NS(=O)(=O)c1ccc(N)cc1`, the cytotoxicity call was “inactive”.

Turning to `O=C(C[C@@H]1C=C[C@H](NC(=O)C2CC2)[C@H](CO)O1)NCCCN1CCOCC1`, the cytotoxicity call was “inactive”.

As for `CO[C@@H]1CN(C)C(=O)c2cc(NC(=O)CC(F)(F)F)ccc2OC[C@@H](C)N(S(=O)(=O)c2cn(C)cn2)C[C@@H]1C`, the cytotoxicity call is “inactive”.

In the case of `NCC[C@H]1CC[C@@H](NC(=O)C2CCCC2)[C@@H](CO)O1`, the cytotoxicity call was “inactive”.

Take `COc1ccc(S(=O)(=O)N(C)C[C@H]2Oc3c(NS(=O)(=O)c4cn(C)cn4)cccc3C(=O)N([C@@H](C)CO)C[C@@H]2C)cc1`: the cytotoxicity call was “inactive”.

As to `C[C@@H]1CN([C@H](C)CO)C(=O)c2cc(NC(=O)Cc3ccccc3)ccc2O[C@@H]1CN(C)C(=O)Nc1cccc2ccccc12`, the cytotoxicity call was “inactive”.

With `C[C@@H]1CN([C@@H](C)CO)C(=O)Cc2cc(NC(=O)Nc3cccc4ccccc34)ccc2O[C@@H]1CN(C)Cc1ccncc1`, the cytotoxicity call is “active”.

As to `COc1ccc(CN(C)C[C@H]2OCCCC[C@@H](C)Oc3ccc(NC(=O)Nc4ccc5c(c4)OCO5)cc3C(=O)N([C@H](C)CO)C[C@H]2C)cc1`, the cytotoxicity call is “active”.

On to `C[C@@H]1CN([C@@H](C)CO)C(=O)c2cccc(NC(=O)NC3CCCCC3)c2O[C@@H]1CN(C)C(=O)Nc1ccc(C(F)(F)F)cc1`, for which the cytotoxicity call is “inactive”.

For the molecule `CC(C)[C@@H](CO)N1C(=O)[C@]2(C)[C@H]3C(=O)OCCC/C=C\[C@H]3O[C@]23C=CCN(c2ccc(Cl)cc2)C(=O)[C@@H]13`, the cytotoxicity call was “inactive”.

Regarding `O=C(NC1CCCCC1)[C@@H]1C(c2ccc(Cl)cc2)=C(S(=O)(=O)c2ccccc2)C(=O)N1Cc1ccc(-c2ccccc2)cc1`, the cytotoxicity call is “inactive”.

For `C[C@@H]1CN([C@H](C)CO)C(=O)Cc2cc(NC(=O)Nc3ccc(C(F)(F)F)cc3)ccc2O[C@@H]1CN(C)Cc1ccccc1`, the cytotoxicity call is “active”.

For `Cc1ccc(CNc2ccc3c(c2)ncn3C2CCCCC2)cc1`, the cytotoxicity call was “inactive”.

Turning to `COc1ccc(NC(=O)Nc2ccc3c(c2)C(=O)N([C@@H](C)CO)C[C@@H](C)[C@@H](CN(C)Cc2ccc(Cl)c(Cl)c2)O3)cc1`, the cytotoxicity call is “inactive”.

`CS(=O)(=O)CCNCc1ccc(-c2ccc3ncnc(Nc4ccc(OCc5cccc(F)c5)c(Cl)c4)c3c2)o1` [listing 2 of 2 here]: the cytotoxicity call was “active”.

Consider `C[C@@H]1CCCCO[C@@H](CN(C)C(=O)Cc2ccccc2)[C@@H](C)CN([C@@H](C)CO)C(=O)c2cc(NC(=O)NC3CCCCC3)ccc2O1`, for which the cytotoxicity call was “inactive”.
